Unmarked numbers belong to inactive results. Inconclusive results are not listed. The source made the active and inactive calls. Unless noted, calls follow the shape of the dose curve; as a rule, active = well fitted curve in the direction sought with a large enough effect; inconclusive = small, poorly fitted or top-dose-only effect, or another doubt; inactive = no such curve, though single readings can be large; an effect the other way counts as inactive or inconclusive. Bounds are passed on as bounds.

Test [1] deals with Lysosomal acid glucosylceramidase (Homo sapiens) (UniProt P04062). As to the kind of experiment: Glucocerebrosidase-p2 (AID 348; in the data active = potency below about 10 µM; also: potency is read from the fitted curve at half-maximal effect). Particulars: purified GBA, blue fluorogenic substrate, 40 min. The essentials: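 Compounds titrated from 0.6 nM upwards against 0.2 nM enzyme in pH 5.9 citric acid/KH2PO4, taurocholate, tween-20; blue fluorogenic substrate 80 uM, 40 min room temperature, stopped and read Ex 365/Em 440 for AC50.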

The target in test [2] is Glucocorticoid receptor (Homo sapiens) (UniProt P04150). As to the kind of experiment: GR-GFP Redistribution (AID 450;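 active = compounds whose dose series gives a full or clear partial fitted curve of increased nuclear translocation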; also: potency is read from the fitted curve at half-maximal effect). The settings on record: U2OS GR-GFP nuclear translocation, laser cytometry, 2 h.
Test [3] has the same target. Nature of the test: GR-EFC Redistribution (AID 451; calls by dose curve; also: potency is read from the fitted curve at half-maximal effect). The settings on record: CHO-K1 GR-EFC translocation, beta-gal luminescence, 2 h. Summed up: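 CHO-K1 cells expressing nuclear EA and GR-ED fragments of b-gal; compounds titrated up to 46 uM final, 2 h at 37 C. GR nuclear translocation read as complemented b-gal luminescence after 1 h RT detection.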
In test [4] the target is Mitogen-activated protein kinase 10 (Mus musculus) (UniProt Q61831). As to the kind of experiment: JNK3 AlphaScreen Assay (AID 530; active = well fitted curve in either direction with a large enough effect, not every such curve was filed as active;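 also: kinase came from lysate of stimulated human HepG2 cells; signal reports phosphorylation of biotinylated GST-cJun 1-79 at Ser73 with 10 µM ATP; % is scaled to controls: 0 for no effect and ±100 for the full control effect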). Particulars: JNK3 lysate, c-Jun phosphorylation; series mostly up to 57.1 µM. The essentials:
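Pre-activated (IL-1β/TNFα) JNK3 in HepG2 lysates phosphorylates biotin-GST-cJun(1-79), 10 uM ATP; anti-phospho-cJun(Ser73) AlphaScreen read at room temperature, pH 7.6 Tris buffer. Compounds pre-incubated 15 min as titrations.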

In test [5] the target is 3',5'-cyclic-AMP phosphodiesterase 4B (Homo sapiens) (UniProt Q07343). As to the kind of experiment: qHTS Assay for Inhibitors of PDE-IV (AID 607; active = well fitted activation curve with a large enough effect in the main read-out, with a control signal flat, not every such curve was filed as active; also: % of control where 0% means no effect). The settings on record: HEK293 ACTOne CNG channel cells, membrane potential fluorescence; series mostly up to 22.9 µM. The essentials: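 The readout is membrane depolarisation from a cAMP-sensing CNG channel, detected with a potential dye at ex 535/em 590. Cells were HEK293-derived (endogenous PDE-IV) at 1000 cells/well, titrated up to 22.9 uM final.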

For test [6], the target named is Cytochrome P450 3A4 (Homo sapiens) (UniProt P08684). Nature of the test: qHTS Assay for Activators of Cytochrome P450 3A4 (AID 885). Also: nearly all actives have a fitted effect of over 65% in size. The settings on record: recombinant CYP3A4, Luciferin-PPXE luminescence, 60 min; series mostly up to 57.1 µM. The essentials:
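Steps: enzyme/substrate mix dispensed; compound added, 10 min RT; NADPH regeneration solution added, 60 min RT; luciferin detection buffer stops reaction; 20 min later luminescence measured.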

Test [7] can be described thus: qHTS Assay for Identification of Small Molecule Agonists for Hypoxia Response Element Signaling Pathway (AID 914; active = well fitted activation curve with a large enough effect in the signal ratio, with a control signal flat, not every such curve was filed as active; the % refers to the signal ratio; also: potency is read from the fitted curve at half-maximal effect). Particulars: ME-180 HRE-bla reporter, beta-lactamase ratio, CoCl2, 17 h; activation: active compounds read high. The essentials: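 ME-180 cells carrying an HRE-driven beta-lactamase reporter were treated with compounds in a titration series plus an EC50 level of CoCl2 for 17 h at 37 degrees Celsius; CCF4 readout as the 460nm/530nm ratio gave AC50 values.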

For test [8], the target named is Dual specificity protein kinase CLK4 (Homo sapiens) (UniProt Q9HAZ1). Nature of the test: qHTS Assay for Inhibitors of CDC-like Kinase 4 (Kinase-Glo Assay) (AID 1770). Also: nearly all actives have a fitted effect of over 65% in size. Also: potency is read from the fitted curve at half-maximal effect. The settings on record: recombinant Clk4, Kinase-Glo ATP depletion luminescence; series mostly up to 66.7 µM. The essentials:
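Readout: Kinase-Glo luminescence from ATP left after a 4.5 h room-temperature reaction of 25 nM Clk4 with 100 uM RS peptide and 1 uM ATP (final). Buffer: 25 mM Tris pH 7.5, 10 mM MgCl2.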
(In general: qHTS replaces the single test concentration by a dilution series.)

The target is the same in test [9]. Nature of the test: qHTS Assay for Inhibitors of CDC-like Kinase 4 (ADP-Glo Assay) (AID 1771). Also: nearly all actives have a fitted effect of over 70% in size. Also: potency is read from the fitted curve at half-maximal effect. Particulars: recombinant CLK4, ADP-Glo luminescence; series mostly up to 80 µM. Summed up: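 25 nM Clk4 with 100 uM RS repeat peptide and 1 uM ATP (final) in buffer with 2 mM MgCl2, 0.5 mM EGTA, 2.5 mM DTT, 0.01% Triton X-100; 1 h at room temperature; ADP-Glo luminescence for ADP formed.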

Test [10] shares this target. Nature of the test: qHTS Assay for Inhibitors of CDC-like Kinase 4 (ADP-FP Assay) (AID 1795). Also: nearly all actives have a fitted effect of over 60% in size. Also: potency is read from the fitted curve at half-maximal effect. Particulars: Transcreener ADP fluorescence polarization; series mostly up to 50 µM. The essentials: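 FP readout: Orange Transcreener ADP2 tracer (4 nM) plus ADP antibody, read after 30 min at room temperature. Kinase step: 6.25 nM Clk4, 100 uM RS peptide, 1 uM ATP, pH 7.5, 1 h.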

Test [11] addresses Ubiquitin carboxyl-terminal hydrolase 1 (Homo sapiens) (UniProt O94782). Nature of the test: Inhibitors of USP1/UAF1: Pilot qHTS (AID 504865).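 Also: rhodamine fluorescence freed from ubiquitin-rhodamine substrate followed over time; top concentration of the series differs between compounds; % is scaled to controls: 0 for no effect and ±100 for the full control effect; nearly all actives have a fitted effect of over 35% in size.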 Particulars: purified USP1/UAF1, Ub-rhodamine cleavage fluorescence; series mostly up to 54.9 µM. Summed up: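 1nM USP1/UAF1 + cpd, 15 min RT; start w/ Ub-Rho 150nM final; kinetic FL 480/540 nm, 6 reads q60 s. Buffer 50mM HEPES pH 7.8, 0.5mM EDTA, 1mM TCEP, 0.01% Tween-20, 0.1 mg/ml BSA.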

A short description of test [12]: Primary qHTS for small molecule stabilizers of the endoplasmic reticulum resident proteome: Secreted ER Calcium Modulated Protein (SERCaMP) assay (AID 1508630). Also: % is scaled to controls: 0 for no effect and ±100 for the full control effect. The settings on record: SH-SY5Y GLuc-SERCaMP (Gaussia luciferase released on ER calcium loss) secretion, thapsigargin, luminescence; series mostly up to 38.4 µM. Summed up: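 GLuc-SERCaMP-expressing SH-SY5Y cells, pretreated 16 h with compound, are challenged with thapsigargin to empty ER calcium stores; after 4 h, coelenterazine is added directly to the medium and luminescence is imaged.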

Test [13] has as its target Cytochrome P450 1A2 (Homo sapiens) (UniProt P05177). Nature of the test: p450-cyp1a2 (AID 410; calls by dose curve; also: potency is read from the fitted curve at half-maximal effect). Particulars: recombinant CYP1A2, luciferin-ME demethylation, luminescence; series mostly up to 57 µM. The essentials: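 20nM CYP1A2 with 100uM Luciferin-ME (at Km) in 100mM KPO4; compound preincubated 10 min, NADPH regeneration added, 60 min at room temperature. Luciferin quantified by luminescence after detection reagent; normalized to 57 uM furafylline.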

Test [14] concerns the target Cytochrome P450 2D6 (Homo sapiens) (UniProt P10635). As to the kind of experiment: qHTS Assay for Inhibitors and Substrates of Cytochrome P450 2D6 (AID 891). Also: potency is read from the fitted curve at half-maximal effect; nearly all actives have a fitted effect of over 60% in size. Particulars: recombinant CYP2D6, luciferin-ME EGE luminescence; series mostly up to 57.1 µM. The essentials: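 Human CYP2D6 (5 nM) with 30 uM Luciferin-ME EGE (at Km) in 100 mM KPO4, compound preincubated 10 min, then NADPH regeneration system for 60 min at room temperature. Luciferin read by luminescence; normalized to 1.43 uM quinidine.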

Test [15] in a line: NFAT Signaling Pathway (AID 444; active = well fitted curve in either direction with a large enough effect, not every such curve was filed as active;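 also: carbachol stimulus at about its EC50 of 1 µM final; % is scaled to controls: 0 for no effect and ±100 for the full control effect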). Particulars: Jurkat NFAT-bla M1, carbachol, beta-lactamase ratio, 5 h; at 7.69 µM (top of the series) unless noted. Summed up:
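Jurkat cells with NFAT-driven β-lactamase reporter and co-expressed M1 receptor, stimulated with carbachol (final 1 uM, ~EC50), compound titration, 5 h at 37 °C. CCF4 loaded 1 h at RT; 460/530 nm ratio gave %activity and AC50.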

The nature of test [16]: Stat Signaling Pathway (AID 446; active = well fitted curve in either direction with a large enough effect, not every such curve was filed as active;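 also: ME-180 cervical cancer cells given 40 pM IL-6 alongside compound; SIE-controlled beta-lactamase reporter measured as 460/530 nm FRET emission ratio; % is scaled to controls: 0 for no effect and ±100 for the full control effect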). The settings on record: ME-180 SIE beta-lactamase reporter, IL-6 stimulated, 5 h; at 7.69 µM (top of the series) unless noted. The essentials: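 Screening format detects activators and inhibitors alike: ME-180 SIE-bla cells stimulated at 40 pM IL-6 for 5 hrs with compound, then dual-emission beta-lactamase read at 405 nm excitation.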

Chain of Ubiquitin carboxyl-terminal hydrolase 1 (Homo sapiens) (O94782 whole entry, looked up): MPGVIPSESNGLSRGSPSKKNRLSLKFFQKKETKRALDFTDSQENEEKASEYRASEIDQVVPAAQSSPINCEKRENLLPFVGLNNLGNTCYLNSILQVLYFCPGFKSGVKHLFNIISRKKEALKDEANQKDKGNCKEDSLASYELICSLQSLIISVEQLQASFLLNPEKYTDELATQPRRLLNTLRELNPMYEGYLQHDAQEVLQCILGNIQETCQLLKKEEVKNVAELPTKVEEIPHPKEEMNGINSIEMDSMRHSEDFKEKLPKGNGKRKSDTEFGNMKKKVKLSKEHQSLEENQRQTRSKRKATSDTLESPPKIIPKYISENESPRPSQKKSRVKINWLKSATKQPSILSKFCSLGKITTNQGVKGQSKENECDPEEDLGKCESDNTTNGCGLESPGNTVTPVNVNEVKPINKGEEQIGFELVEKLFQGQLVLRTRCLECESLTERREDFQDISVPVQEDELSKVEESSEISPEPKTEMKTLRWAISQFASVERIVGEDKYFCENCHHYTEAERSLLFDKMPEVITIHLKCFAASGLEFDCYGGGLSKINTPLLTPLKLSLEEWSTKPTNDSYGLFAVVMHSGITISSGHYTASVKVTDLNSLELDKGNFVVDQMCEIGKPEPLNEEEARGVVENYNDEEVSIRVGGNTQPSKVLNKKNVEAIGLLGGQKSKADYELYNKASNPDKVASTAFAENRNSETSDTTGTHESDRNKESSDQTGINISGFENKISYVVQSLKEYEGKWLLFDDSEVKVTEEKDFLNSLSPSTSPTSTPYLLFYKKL
Chain of Glucocorticoid receptor (Homo sapiens) (P04150 whole entry, looked up, the tested form may be a part): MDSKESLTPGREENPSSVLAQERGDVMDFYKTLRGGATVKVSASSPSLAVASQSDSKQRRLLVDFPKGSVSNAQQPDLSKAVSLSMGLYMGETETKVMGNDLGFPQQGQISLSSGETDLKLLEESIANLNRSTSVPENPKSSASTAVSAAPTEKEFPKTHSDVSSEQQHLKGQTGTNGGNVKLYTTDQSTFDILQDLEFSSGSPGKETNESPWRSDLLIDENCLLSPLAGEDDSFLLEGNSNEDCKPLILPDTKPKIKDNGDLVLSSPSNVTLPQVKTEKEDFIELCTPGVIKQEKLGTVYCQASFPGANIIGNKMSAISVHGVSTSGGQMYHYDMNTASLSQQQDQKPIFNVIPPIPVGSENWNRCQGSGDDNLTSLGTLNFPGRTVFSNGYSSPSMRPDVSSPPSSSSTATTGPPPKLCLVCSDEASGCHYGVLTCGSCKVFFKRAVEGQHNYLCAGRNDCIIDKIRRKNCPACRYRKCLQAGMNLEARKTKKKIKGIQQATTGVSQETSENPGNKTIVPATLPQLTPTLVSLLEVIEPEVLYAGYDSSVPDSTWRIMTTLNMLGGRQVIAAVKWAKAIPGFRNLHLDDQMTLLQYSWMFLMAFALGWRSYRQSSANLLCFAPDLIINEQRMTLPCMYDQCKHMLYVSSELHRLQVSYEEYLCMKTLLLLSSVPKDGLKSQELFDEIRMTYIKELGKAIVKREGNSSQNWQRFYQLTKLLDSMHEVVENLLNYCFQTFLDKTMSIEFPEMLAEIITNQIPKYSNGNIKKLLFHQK
Chain of Dual specificity protein kinase CLK4 (Homo sapiens) (Q9HAZ1 whole entry, looked up): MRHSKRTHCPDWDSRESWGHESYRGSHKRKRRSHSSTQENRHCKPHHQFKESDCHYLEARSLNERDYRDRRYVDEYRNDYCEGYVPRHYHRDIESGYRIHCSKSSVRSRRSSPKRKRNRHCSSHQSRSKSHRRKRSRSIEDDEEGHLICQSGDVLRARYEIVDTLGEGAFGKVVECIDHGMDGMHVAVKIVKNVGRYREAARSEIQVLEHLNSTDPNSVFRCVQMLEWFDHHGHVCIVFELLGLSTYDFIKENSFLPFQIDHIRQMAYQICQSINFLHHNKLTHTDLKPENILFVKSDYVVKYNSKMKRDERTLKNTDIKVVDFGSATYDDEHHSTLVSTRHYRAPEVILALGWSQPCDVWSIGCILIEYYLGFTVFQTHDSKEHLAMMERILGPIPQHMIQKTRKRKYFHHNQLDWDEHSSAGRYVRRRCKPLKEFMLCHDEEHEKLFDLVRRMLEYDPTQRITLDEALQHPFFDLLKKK
Chain of Lysosomal acid glucosylceramidase (Homo sapiens) (P04062 whole entry, looked up): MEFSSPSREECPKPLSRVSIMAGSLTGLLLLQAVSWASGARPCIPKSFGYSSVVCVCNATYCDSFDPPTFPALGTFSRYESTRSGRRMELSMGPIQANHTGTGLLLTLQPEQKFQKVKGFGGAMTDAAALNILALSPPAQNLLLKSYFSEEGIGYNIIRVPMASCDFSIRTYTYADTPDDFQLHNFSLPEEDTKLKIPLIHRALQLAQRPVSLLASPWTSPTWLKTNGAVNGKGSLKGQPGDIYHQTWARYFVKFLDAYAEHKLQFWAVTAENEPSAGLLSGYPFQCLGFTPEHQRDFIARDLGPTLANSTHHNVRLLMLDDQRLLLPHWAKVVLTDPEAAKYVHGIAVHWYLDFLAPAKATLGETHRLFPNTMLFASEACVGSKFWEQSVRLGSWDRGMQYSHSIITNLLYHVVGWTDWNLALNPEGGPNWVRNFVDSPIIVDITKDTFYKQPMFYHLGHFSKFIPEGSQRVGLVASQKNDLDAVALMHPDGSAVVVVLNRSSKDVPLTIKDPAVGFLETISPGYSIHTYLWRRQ
Chain of 3',5'-cyclic-AMP phosphodiesterase 4B (Homo sapiens) (Q07343 whole entry, looked up): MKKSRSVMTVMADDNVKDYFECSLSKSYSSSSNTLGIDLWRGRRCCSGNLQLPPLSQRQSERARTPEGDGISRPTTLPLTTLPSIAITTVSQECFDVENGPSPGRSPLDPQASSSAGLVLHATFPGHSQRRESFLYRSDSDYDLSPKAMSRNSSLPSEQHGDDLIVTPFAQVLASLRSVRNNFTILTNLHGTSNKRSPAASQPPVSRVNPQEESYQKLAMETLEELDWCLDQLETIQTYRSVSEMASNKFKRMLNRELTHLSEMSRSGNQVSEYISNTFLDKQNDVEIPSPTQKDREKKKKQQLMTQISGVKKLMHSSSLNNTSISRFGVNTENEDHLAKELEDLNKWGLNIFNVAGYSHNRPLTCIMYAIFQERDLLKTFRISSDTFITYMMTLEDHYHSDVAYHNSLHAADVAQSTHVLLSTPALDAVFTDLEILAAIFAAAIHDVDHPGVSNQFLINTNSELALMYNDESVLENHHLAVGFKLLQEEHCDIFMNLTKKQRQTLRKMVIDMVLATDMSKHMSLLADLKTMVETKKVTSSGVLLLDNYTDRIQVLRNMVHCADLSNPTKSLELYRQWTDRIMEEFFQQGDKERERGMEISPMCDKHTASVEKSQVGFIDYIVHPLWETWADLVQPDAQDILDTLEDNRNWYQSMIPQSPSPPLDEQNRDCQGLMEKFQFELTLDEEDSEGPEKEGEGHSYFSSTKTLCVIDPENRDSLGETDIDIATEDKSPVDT
Chain of Cytochrome P450 1A2 (Homo sapiens) (P05177 whole entry, looked up): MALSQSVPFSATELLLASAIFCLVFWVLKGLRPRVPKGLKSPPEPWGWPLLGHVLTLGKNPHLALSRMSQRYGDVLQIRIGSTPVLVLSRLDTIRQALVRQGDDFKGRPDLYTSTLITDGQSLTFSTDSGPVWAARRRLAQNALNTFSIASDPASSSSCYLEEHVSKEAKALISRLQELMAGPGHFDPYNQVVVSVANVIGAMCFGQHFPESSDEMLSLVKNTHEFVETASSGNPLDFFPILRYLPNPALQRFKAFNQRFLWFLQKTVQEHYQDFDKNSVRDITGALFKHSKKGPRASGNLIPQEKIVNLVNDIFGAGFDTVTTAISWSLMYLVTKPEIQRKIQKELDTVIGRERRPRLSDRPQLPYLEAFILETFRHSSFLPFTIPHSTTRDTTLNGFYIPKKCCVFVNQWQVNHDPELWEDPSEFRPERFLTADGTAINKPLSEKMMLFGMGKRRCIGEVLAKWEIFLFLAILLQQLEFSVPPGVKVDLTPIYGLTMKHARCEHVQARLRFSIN
Chain of Cytochrome P450 3A4 (Homo sapiens) (P08684 whole entry, looked up): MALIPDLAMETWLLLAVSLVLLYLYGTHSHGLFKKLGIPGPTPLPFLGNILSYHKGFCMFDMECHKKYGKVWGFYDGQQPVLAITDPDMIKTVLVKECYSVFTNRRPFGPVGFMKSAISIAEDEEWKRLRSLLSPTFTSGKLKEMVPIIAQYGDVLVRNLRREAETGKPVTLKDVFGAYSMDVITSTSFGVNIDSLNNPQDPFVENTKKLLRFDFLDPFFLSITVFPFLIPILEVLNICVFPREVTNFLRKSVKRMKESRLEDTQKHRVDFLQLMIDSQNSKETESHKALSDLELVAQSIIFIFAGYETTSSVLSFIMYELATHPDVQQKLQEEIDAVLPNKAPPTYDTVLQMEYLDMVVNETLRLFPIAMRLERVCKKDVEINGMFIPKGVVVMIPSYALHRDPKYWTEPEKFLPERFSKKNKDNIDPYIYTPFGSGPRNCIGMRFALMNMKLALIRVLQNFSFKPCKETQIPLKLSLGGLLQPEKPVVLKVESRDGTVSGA
Chain of Cytochrome P450 2D6 (Homo sapiens) (P10635 whole entry, looked up): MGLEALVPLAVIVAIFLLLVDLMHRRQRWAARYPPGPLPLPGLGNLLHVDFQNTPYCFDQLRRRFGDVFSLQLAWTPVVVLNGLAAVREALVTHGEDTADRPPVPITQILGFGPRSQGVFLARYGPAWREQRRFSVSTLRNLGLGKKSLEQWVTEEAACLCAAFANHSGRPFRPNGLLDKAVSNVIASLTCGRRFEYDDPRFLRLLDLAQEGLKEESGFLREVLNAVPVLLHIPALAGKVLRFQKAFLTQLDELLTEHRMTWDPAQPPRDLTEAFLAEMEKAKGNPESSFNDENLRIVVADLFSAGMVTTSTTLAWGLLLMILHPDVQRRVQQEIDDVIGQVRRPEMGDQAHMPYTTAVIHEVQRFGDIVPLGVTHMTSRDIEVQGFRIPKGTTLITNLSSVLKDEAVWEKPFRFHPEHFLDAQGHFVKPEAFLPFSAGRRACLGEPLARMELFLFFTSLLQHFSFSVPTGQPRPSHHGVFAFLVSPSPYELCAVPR

For the compound `N#CCCn1c(=O)c(-c2ccc(F)cc2)nc2cnc(N3CCNCC3)nc21`, the Potency in test [1] is more than 11.4 µM; in test [2] it was more than 9.22 µM; in test [3], more than 46 µM; in test [7], 3.16 µM (active). The Potency entry in test [4], in test [5], in test [6], in [8], in test [9] and in [10] was “inactive” in each case. Moreover, the Potency result in [11] was “inactive”. The result in test [12] was inactive.
On to `CCNc1ncc2nc(-c3cc(F)cc(F)c3)c(=O)n(CCOC)c2n1`, for which the Potency is more than 11.4 µM in test [1]; 3.16 µM (active) in test [13]; more than 9.22 µM in test [2]; more than 46 µM in test [3]; 0.316 µM (active) in [14]. Also, the Potency result in [4], in test [6], in test [8], in [9], in test [10] and in test [11] was “inactive” each time. In test [12], the result was inactive.
On to `Cn1c(=O)c(CCc2ccccc2)nc2cnc(Nc3ccccc3)nc21`, for which the Potency was more than 11.4 µM in test [1], more than 9.22 µM in [2] and more than 46 µM in test [3]. Also, in test [15], the activity change, negative = inhibition is 1.9%. For the same compound, in [16], the activity, negative = inhibition is -11.6%. In addition, the Potency result in [4], in test [6], in test [8], in test [9], in test [10] and in test [11] was “inactive” each time. Besides, the result in test [12] was inactive.
Take `CN1CCN(c2ncc3nc(-c4cccs4)c(=O)n(Cc4ccc(F)cc4)c3n2)CC1`: the figures for the Potency in [1], in test [2] and in [3] were more than 11.4 µM, more than 9.22 µM and more than 46 µM, respectively. Further, the Potency result in test [5], in [8], in test [9], in [10] and in [11] was “inactive” in each case. Moreover, in test [12], the outcome was inactive.
As to `COCCNc1ncnc2ccc(-c3c(C)noc3C)cc12`, the Potency is more than 11.4 µM in test [1]; 3.98 µM (active) in test [13]; more than 46 µM in [2]; more than 46 µM in test [3]; 1.58 µM (active) in [7]; 3.98 µM (active) in [8]. In addition, the Potency in test [9] was 0.708 µM (active); in test [10], 1.41 µM (active). Also, the Potency result in test [4], in test [5], in test [6] and in test [11] was “inactive” each time. Also, the result in test [12] was inactive.
As to `CN(C)c1ncc2nc(-c3ccc(F)cc3)c(=O)n(CCc3ccccc3)c2n1`, the Potency in test [1] was more than 11.4 µM; in test [13], 2.51 µM (active); in test [2], more than 9.22 µM; in [3] it was more than 46 µM; in [7] it was 1 µM (active). The activity change, negative = inhibition in test [15] is 162% [activator] (active). The Potency entry in test [5], in test [8], in test [9], in [10] and in test [11] was “inactive” each time. The outcome in test [12] was inactive.
As to `N#CCCn1c(=O)c(-c2ccc(Cl)cc2)nc2cnc(N3CCNCC3)nc21`, the Potency in test [1] is more than 11.4 µM; in test [2], more than 9.22 µM; in test [3] it was more than 46 µM. In addition, the Potency entry in [4], in [5], in test [6], in [8], in test [9] and in test [10] was “inactive” each time. For the same compound, the Potency result in test [11] was “inactive”. For the same compound, the result in test [12] was inactive.

Values taken from PubChem BioAssay (NCATS).
